Consider 7 molecules from PubChem BioAssay (Tox21).

Assay [1] can be described thus: qHTS assay to identify small molecule antagonists of the estrogen receptor alpha (ER-alpha) signaling pathway using the BG1 cell line in the presence of 0.1 nM 17-beta-estradiol - cell viability counter screen (AID 1259241). Also: nearly all actives have a fitted effect of over 40% in size. Summed up: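 The cell line endogenously expresses full-length ER-alpha and carries four EREs driving luciferase. Cells are cultured 5 days hormone-free, treated 22 hr with compounds and 0.1 nM estradiol, then viability is read by fluorescence.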

A short description of assay [2]: qHTS assay to identify small molecule antagonists of the androgen receptor (AR) signaling pathway using the MDA cell line in the presence of 0.5 nM R1881 - cell viability counter screen (AID 1259242). Also: nearly all actives have a fitted effect of over 45% in size. Summed up: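 Human breast carcinoma MDA-kb2 cells, cultured without CO2, receive compounds alongside 0.5 nM (final) R1881 agonist. After 16 hr at 37C, viability is taken as live-cell protease signal.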

The target in assay [3] is Androgen receptor (Homo sapiens) (UniProt P10275). The assay can be described thus: qHTS assay to identify small molecule antagonists of the androgen receptor (AR) signaling pathway using the MDA cell line in the presence of 0.5 nM R1881 (AID 1259243). Also: nearly all actives have a fitted effect of over 50% in size. Also: potency is read from the fitted curve at half-maximal effect. Summed up:
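Cells: MDA-kb2 (MMTV-luc). Stimulus: 0.5 nM R1881. Time: 16 hr, 37C, no CO2. Detection: ONE-Glo luminescence after 30 min at RT.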

Assay [4] deals with Estrogen receptor (Homo sapiens) (UniProt P03372). The assay is described as follows: qHTS assay to identify small molecule antagonists of the estrogen receptor alpha (ER-alpha) signaling pathway using the BG1 cell line in the presence of 0.1 nM 17-beta-estradiol (AID 1259244). Also: nearly all actives have a fitted effect of over 50% in size. Summed up: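 Seeding of stripped-serum-adapted VM7Luc4E2 cells, 24 h attachment, compound transfer, then 0.1 nM final 17beta-estradiol; after 22 h incubation, ONE-Glo reagent and luminescence reading.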
Chain of Estrogen receptor (Homo sapiens) (P03372 whole entry, looked up): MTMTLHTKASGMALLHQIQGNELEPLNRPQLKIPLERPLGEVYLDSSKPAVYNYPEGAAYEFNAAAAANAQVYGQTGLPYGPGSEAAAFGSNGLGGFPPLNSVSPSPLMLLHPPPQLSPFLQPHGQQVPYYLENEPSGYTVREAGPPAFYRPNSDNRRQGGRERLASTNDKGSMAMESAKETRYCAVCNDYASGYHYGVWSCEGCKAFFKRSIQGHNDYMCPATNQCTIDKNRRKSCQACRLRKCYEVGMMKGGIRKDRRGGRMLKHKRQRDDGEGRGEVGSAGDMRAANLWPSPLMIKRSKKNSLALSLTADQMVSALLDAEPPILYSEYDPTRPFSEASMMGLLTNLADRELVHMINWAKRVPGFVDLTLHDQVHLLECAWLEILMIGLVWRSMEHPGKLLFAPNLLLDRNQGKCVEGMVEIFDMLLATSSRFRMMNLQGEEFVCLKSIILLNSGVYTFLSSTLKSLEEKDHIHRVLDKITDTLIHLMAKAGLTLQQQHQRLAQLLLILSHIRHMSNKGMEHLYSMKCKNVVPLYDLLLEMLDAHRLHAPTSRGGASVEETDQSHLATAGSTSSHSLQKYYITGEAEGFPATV

Assay [5] is described as follows: qHTS assay to identify small molecule HDAC inhibitors (AID 1259364). Also: potency is read from the fitted curve at half-maximal effect.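 Also: wild-type HCT-116 cells with endogenous class I/II HDAC activity; nearly all actives have a fitted effect of over 45% in size.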 Summed up: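 After a 2 hr compound incubation (37C, 5% CO2), HCT-116 cells seeded at 1,500/well the day before received HDAC-Glo reagent; signal read as luminescence after 30 min at room temperature.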
The nature of assay [6]: qHTS assay to identify small molecule HDAC inhibitors - cell viability counter screen (AID 1259365). Also: series mostly up to about 92 µM; nearly all actives have a fitted effect of over 50% in size. Summed up: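 Viability readout: CellTiter-Glo luminescence. Wild-type HCT-116 cells, 2hr compound treatment following overnight attachment at 37 C.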
Assay [7] is described as follows: qHTS assay to identify small molecule agonists of the sonic hedgehog signaling (Shh) pathway - cell viability counter screen (AID 1259366). Also: nearly all actives have a fitted effect of over 50% in size. The gist of the method: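 Viability measured fluorometrically (CellTiter-Fluor, 1hr, 37C) in 3T3 Gli1-Luc reporter cells after 23hr compound exposure within a 24hr incubation at 37C/5% CO2.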
The nature of assay [8]: qHTS assay to identify small molecule antagonists of the sonic hedgehog signaling (Shh) pathway - cell viability counter screen (AID 1259367). Also: nearly all actives have a fitted effect of over 55% in size. The gist of the method: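 Tox21 library chemicals were tested on a Gli1-Luc NIH/3T3 clone (2,000 cells/well) stimulated by conditioned medium; viability was quantified as fluorescence from CellTiter-Fluor reagent added at 23 hr.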

The nature of assay [9]: qHTS assay to identify small molecule agonists of the sonic hedgehog signaling (Shh) pathway (AID 1259368; calls by dose curve;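 also: NIH/3T3-derived 3T3Gli1-Luc cells carrying a stable Gli1-driven firefly luciferase reporter; series mostly up to about 92 µM; nearly all actives have a fitted effect of over 15% in size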). The gist of the method:
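Stable NIH/3T3 Gli1-Luc reporter clone; 24 hr cpd exposure after a 4 hr settling period; luminescence endpoint.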

Assay [10] in a line: qHTS assay to identify small molecule agonists of the androgen receptor (AR) signaling pathway in the presence of an antagonist - cell viability counter screen (AID 1259379).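 Also: MDA-kb2 human breast cancer cells carrying an MMTV luciferase reporter; series mostly up to about 92 µM; nearly all actives have a fitted effect of over 25% in size.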 The gist of the method:
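Counter screen for cell viability run in parallel with the AR agonist-mode luciferase assay. MDA-kb2 cells were co-treated with nilutamide (3.0uM final) and compounds, then incubated 16 hr at 37C, and CellTiter-Fluor fluorescence was measured.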

Assay [11] in a line: qHTS assay to identify small molecule agonists of the estrogen receptor beta (ER-beta) signaling pathway - cell viability counter screen (AID 1259380). Also: nearly all actives have a fitted effect of over 30% in size. Also: potency is read from the fitted curve at half-maximal effect. The gist of the method:
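In this qHTS counter screen, HEK293T cells carrying an ER-beta/UAS beta-lactamase reporter, grown in 2% charcoal-stripped FBS, received compound for 16 hr; ATP-based CellTiter-Glo luminescence was then read after 30 min at room temperature.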

Assay [12] has as its target Androgen receptor (Homo sapiens) (UniProt P10275). The assay is described as follows: qHTS assay to identify small molecule agonists of the androgen receptor (AR) signaling pathway in the presence of an antagonist (AID 1259381; calls by dose curve; also: nearly all actives have a fitted effect of over 15% in size; also: potency is read from the fitted curve at half-maximal effect). The gist of the method: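 AR antagonist background: nilutamide 3.0uM final. Cell line: MDA-kb2, MMTV-driven luciferase, responsive to both AR and GR. Exposure 16hr, 37C, no CO2; ONE-Glo luminescence.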

Assay [13] can be described thus: qHTS assay to identify small molecule antagonists of the estrogen receptor beta (ER-beta) signaling pathway - cell viability counter screen (AID 1259382). Also: series mostly up to about 92 µM; nearly all actives have a fitted effect of over 55% in size. Summed up: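 HEK293T ER-beta-UAS-bla, 2% charcoal-stripped FBS; compounds + 1nM E2 16 hr 37C; CellTiter-Glo luminescence, 30 min RT.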
The target of assay [14] is Estrogen receptor (Homo sapiens) (UniProt P03372). The assay can be described thus: qHTS assay to identify small molecule agonists of the estrogen receptor alpha (ER-alpha) signaling pathway in the presence of an antagonist (AID 1259383; calls by dose curve; also: nearly all actives have a fitted effect of over 15% in size; also: potency is read from the fitted curve at half-maximal effect; as to activation: top concentration of the series differs between compounds). Summed up:
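ER-alpha agonism measured under antagonist challenge: 10.0nM ICI-182,780 (final) plus compound, 15 concentrations, 22hr, VM7Luc4E2 ERE-luciferase cells. Read by luminescence.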

The nature of assay [15]: qHTS assay to identify small molecule agonists or antagonists of the thyroid stimulating hormone receptor (TSHR) signaling pathway - wild type cell line counter screen (AID 1259384; calls by dose curve). Summed up:
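Wild-type Hek293 cells, 800/well, 18 h at 37C, then compound with Ro20-1724 for 30 min RT. cAMP by HTRF (cAMP-d2/anti-cAMP cryptate), 1 h RT, fluorescence read. 15 concentrations, triplicates.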

Assay [16] addresses Thyrotropin receptor (Homo sapiens) (UniProt P16473). The assay can be described thus: qHTS assay to identify small molecule antagonists of the thyroid stimulating hormone receptor (TSHR) signaling pathway (AID 1259385; calls by dose curve; also: nearly all actives have a fitted effect of over 20% in size). Summed up: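 TSHR-HEK293 cells (800/well) plated 18 h, then compounds with Ro20-1724 and TSH at 1.5 ng/mL final, 30 min at room temperature. cAMP quantified by HTRF (cAMP-d2/anti-cAMP-cryptate, 1 h); 15 concentrations in triplicate.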

The nature of assay [17]: qHTS assay to identify small molecule antagonists of the sonic hedgehog signaling (Shh) pathway (AID 1259369; calls by dose curve; also: nearly all actives have a fitted effect of over 45% in size). The gist of the method: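 Gli1 transcriptional reporter (firefly Luc) in NIH/3T3 background, conditioned-medium activated. 24hr exposure, luminescence endpoint.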
For assay [18], the target named is Estrogen receptor beta (Homo sapiens) (UniProt Q92731). The assay is described as follows: qHTS assay to identify small molecule agonists of the estrogen receptor beta (ER-beta) signaling pathway (AID 1259377; active = well fitted activation curve with a large enough effect in the signal ratio in the repeat runs, not every such curve was filed as active; the % refers to the signal ratio; also: potency is read from the fitted curve at half-maximal effect). Summed up:
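A UAS-controlled beta-lactamase reporter in ER-beta-UAS-bla HEK293T cells reports receptor activation. Compounds act for 16 hr at 37C in 2% charcoal-stripped serum, and a FRET substrate is read by fluorescence after 2 hours.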

Assay [19] has the same target. The assay can be described thus: qHTS assay to identify small molecule antagonists of the estrogen receptor beta (ER-beta) signaling pathway (AID 1259378; active = well fitted inhibition curve with a large enough effect in the signal ratio in the repeat runs, not every such curve was filed as active; the % refers to the signal ratio). Summed up: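 ER-beta-UAS-bla HEK293T cells in 2% charcoal-stripped FBS medium treated with compound plus 1nM final 17-beta-estradiol for 16 hr at 37C. Beta-lactamase reporter read by FRET substrate fluorescence after 2 hours at room temperature.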

Assay [20] can be described thus: qHTS assay to identify small molecule phospholipidosis (PLD) inducers (AID 1259344; active = well fitted curve in the direction sought with a large enough effect; an effect the other way counts as inactive or inconclusive). Summed up: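 Image-based: LipidTOX Red pit count/intensity per well and per cell; HepG2, 24 h compound at 37 C, PFA fixation, Hoechst counterstain.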

Values without a mark were called inactive. Results filed as inconclusive are left out. The source made the active and inactive calls. Unless noted, calls follow the shape of the dose curve; as a rule, active = well fitted curve in the direction sought with a large enough effect in the repeat runs; inconclusive = weak or mixed curves; inactive = no such curve, though single readings can be large; an effect the other way counts as inactive or inconclusive.

Chain of Thyrotropin receptor (Homo sapiens) (P16473 whole entry, looked up): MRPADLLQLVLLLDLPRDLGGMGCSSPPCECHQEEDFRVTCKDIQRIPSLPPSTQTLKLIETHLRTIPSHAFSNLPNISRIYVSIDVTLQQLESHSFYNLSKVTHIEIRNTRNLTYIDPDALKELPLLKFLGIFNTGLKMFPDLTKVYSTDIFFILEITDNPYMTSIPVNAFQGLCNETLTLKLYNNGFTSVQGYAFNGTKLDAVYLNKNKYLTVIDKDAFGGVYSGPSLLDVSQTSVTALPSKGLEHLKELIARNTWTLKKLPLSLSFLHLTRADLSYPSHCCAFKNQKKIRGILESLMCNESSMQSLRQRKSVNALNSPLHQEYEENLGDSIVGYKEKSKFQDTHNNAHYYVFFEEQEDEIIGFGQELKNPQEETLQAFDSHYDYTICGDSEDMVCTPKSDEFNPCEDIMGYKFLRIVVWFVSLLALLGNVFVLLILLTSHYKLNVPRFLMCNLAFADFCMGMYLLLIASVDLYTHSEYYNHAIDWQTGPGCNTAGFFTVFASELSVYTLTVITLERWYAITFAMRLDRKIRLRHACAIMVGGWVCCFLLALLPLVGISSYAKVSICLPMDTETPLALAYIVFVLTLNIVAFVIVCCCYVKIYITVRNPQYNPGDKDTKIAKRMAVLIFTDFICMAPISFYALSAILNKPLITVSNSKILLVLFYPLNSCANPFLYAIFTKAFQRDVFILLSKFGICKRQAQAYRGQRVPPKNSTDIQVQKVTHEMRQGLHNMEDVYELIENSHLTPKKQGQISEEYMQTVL
Chain of Estrogen receptor beta (Homo sapiens) (Q92731 whole entry, looked up): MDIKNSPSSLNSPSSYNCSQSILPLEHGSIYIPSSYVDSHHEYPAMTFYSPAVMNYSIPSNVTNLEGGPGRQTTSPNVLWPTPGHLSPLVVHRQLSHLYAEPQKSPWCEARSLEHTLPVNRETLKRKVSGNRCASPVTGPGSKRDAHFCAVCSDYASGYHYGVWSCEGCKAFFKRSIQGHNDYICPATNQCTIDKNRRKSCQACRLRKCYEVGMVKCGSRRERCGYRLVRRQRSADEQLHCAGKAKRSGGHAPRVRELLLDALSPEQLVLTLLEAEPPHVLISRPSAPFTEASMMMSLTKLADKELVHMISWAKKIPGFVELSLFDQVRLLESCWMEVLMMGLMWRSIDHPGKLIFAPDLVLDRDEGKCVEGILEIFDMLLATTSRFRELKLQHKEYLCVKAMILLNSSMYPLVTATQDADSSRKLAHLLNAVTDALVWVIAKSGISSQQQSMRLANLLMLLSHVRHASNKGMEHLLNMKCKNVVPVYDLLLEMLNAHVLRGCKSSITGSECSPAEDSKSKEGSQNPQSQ
Chain of Androgen receptor (Homo sapiens) (P10275 whole entry, looked up): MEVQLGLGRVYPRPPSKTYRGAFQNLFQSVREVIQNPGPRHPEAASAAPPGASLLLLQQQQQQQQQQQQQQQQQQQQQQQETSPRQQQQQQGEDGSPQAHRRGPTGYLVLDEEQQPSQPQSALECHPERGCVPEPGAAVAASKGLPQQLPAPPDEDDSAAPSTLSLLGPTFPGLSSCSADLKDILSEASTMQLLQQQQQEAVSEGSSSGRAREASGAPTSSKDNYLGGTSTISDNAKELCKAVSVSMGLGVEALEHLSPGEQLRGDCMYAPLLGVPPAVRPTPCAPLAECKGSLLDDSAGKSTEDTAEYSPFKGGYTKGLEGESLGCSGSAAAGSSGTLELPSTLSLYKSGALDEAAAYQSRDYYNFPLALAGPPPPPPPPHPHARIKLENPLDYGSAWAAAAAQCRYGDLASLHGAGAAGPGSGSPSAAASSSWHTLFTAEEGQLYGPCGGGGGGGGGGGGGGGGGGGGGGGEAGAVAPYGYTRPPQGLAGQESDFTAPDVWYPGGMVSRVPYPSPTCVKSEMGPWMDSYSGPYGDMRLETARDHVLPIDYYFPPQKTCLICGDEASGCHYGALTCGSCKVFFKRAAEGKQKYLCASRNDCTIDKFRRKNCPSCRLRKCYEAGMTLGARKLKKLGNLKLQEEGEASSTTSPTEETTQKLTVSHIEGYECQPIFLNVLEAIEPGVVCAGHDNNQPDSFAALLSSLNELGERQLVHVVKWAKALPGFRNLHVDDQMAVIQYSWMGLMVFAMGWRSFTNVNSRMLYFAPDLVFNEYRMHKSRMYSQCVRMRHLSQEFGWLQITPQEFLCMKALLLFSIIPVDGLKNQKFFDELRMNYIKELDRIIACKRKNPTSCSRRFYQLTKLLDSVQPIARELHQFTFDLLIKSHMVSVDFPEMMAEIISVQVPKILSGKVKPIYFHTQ

`COS(=O)(=O)c1ccc(C)cc1`: the Potency entry in [1], in assay [2], in [3], in assay [4], in assay [5] and in [6] was “inactive” throughout. Moreover, the Potency result in assay [7], in [8], in assay [9], in [10], in [11] and in [12] was “inactive” in each case. Besides, the Potency result in [13], in [14] and in assay [16] was “inactive” throughout. Also, in assay [15], the outcome was inactive.

Turning to `CCCCOP(=O)(CCCC)OCCCC`, the Potency result in [1], in assay [2], in assay [3], in assay [5], in [6] and in assay [7] was “inactive” each time. Further, the Potency entry in assay [8], in assay [9], in assay [17], in [18], in assay [19] and in assay [10] was “inactive” each time. Moreover, the Potency result in assay [11], in [12] and in assay [13] was “inactive” throughout.

With `CC(C)CBr`, the Potency entry in assay [1], in assay [2], in assay [3], in [4], in [5] and in assay [7] was “inactive” each time. Moreover, the Potency entry in assay [8], in [9], in [17], in [18], in assay [19] and in [10] was “inactive” each time. For the same molecule, the Potency entry in [11], in assay [13], in [14] and in [16] was “inactive” each time. The Potency in assay [12] is 0.386 µM (active). Moreover, the molecule was classed as inactive in [15].

Turning to `Nc1ccccc1C(=O)Oc1ccc2ccccc2c1`, the Potency result in assay [1], in assay [2], in assay [3], in assay [4], in assay [6] and in [7] was “inactive” each time. The Potency entry in assay [8], in [9], in assay [10], in assay [12], in assay [13] and in [16] was “inactive” each time. In addition, the figures for the Potency in [5] and in [14] were 8.63 µM (active) and 2.17 µM (active), respectively. In addition, the call in assay [15] was inactive.

Take `CCOC(=O)C1(c2ccccc2)CCN(CCC(C#N)(c2ccccc2)c2ccccc2)CC1`: the Potency entry in assay [1], in [2], in assay [4], in [20], in assay [5] and in [6] was “inactive” throughout. For the same molecule, the Potency result in assay [7], in assay [8], in assay [9], in assay [18], in [10] and in [12] was “inactive” throughout. For the same molecule, the Potency entry in [13], in assay [14] and in [16] was “inactive” throughout. Besides, the Potency in assay [3] was 29.8 µM (active). In addition, the result in assay [15] was inactive.

For the molecule `N#C/C=C/c1ccccc1`, the Potency entry in [1], in assay [2], in assay [3], in assay [4], in assay [5] and in [6] was “inactive” each time. For the same molecule, the Potency entry in assay [7], in assay [8], in [9], in assay [17], in assay [10] and in [11] was “inactive” each time. Besides, the Potency entry in assay [12], in [13] and in [14] was “inactive” in each case.

For the molecule `CC(=O)O[C@H]1CC[C@@]2(C)C(=CC[C@@H]3[C@@H]2CC[C@]2(C)C(=O)CC[C@@H]32)C1`, the Potency result in assay [1], in [2], in assay [4], in assay [20], in assay [5] and in assay [6] was “inactive” throughout. For the same molecule, the Potency entry in [7], in assay [8], in assay [9], in [10], in assay [12] and in [13] was “inactive” each time. Further, the Potency in assay [3] was 5.45 µM (active); in assay [18], 1.72 µM (active); in assay [11] it was 48.6 µM (active); in assay [14] it was 8.63 µM (active). Moreover, in [15], the call was inactive.
